# Test results reported in PubChem BioAssay.
# Results with a measured potency or affinity are listed apart. Records with an inconclusive call do not appear. A number with no mark means an inactive call. Calls of active or inactive are those of the source. How the calls were made is not given here.
# Assay: NIH:OVCAR-3 ovarian cancer cell cytotoxicity, dose response, PAX8 inhibitor project, plate reader, dry powder samples (AID 743044)
# Settings: NIH:OVCAR-3 ovarian cancer cell viability; max activity: at 35 µM, stronger effect = lower value unless noted; series mostly up to 50 µM
row,Compound,max activity
1,O=S(=O)(c1ccccc1F)N1CC[C@@H]2[C@@H](CO)Nc3ccc(C4=CCCCC4)cc3[C@@H]21,"10.3% [at 4.2 µM, stronger effect = lower value]"
2,CN1c2ccc(-c3cccc(F)c3)cc2[C@@H]2[C@@H](CCN2C(=O)Cc2ccccc2)[C@@H]1CO,21.5%
3,COc1ccc(NC(=O)Nc2ccc3c(c2)C(=O)N([C@@H](C)CO)C[C@@H](C)[C@@H](CN(C)CC2CCCCC2)OCCCC[C@@H](C)O3)cc1,"-9.76% [at 4.2 µM, stronger effect = lower value]"

# Assay: IOSE-T80 ovarian epithelial cell cytotoxicity, dose response, cytotoxicity control for PAX8 inhibitor project, plate reader, dry powder samples (AID 743045);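 further: 0% = neutral control median and -100% = positive control median; more negative values mean more cell killing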
# Settings: IOSE-T80 ovarian epithelial cells; series mostly up to 35 µM
row,Compound,outcome
1,C[C@@H]1CCCCO[C@@H](CN(C)Cc2ccc(C(F)(F)F)cc2)[C@@H](C)CN([C@@H](C)CO)C(=O)c2cc(NS(=O)(=O)c3ccc(F)cc3)ccc2O1,inactive
2,C[C@H](CO)N1C[C@H](C)[C@H](CN(C)S(=O)(=O)c2ccc(Cl)cc2)OCCCC[C@H](C)Oc2ccc(NS(=O)(=O)c3ccc(F)cc3)cc2C1=O,inactive
3,Cc1noc(C)c1S(=O)(=O)N(C)C[C@@H]1OCCCC[C@H](C)Oc2ccc(NS(=O)(=O)c3ccc(Cl)cc3)cc2C(=O)N([C@H](C)CO)C[C@@H]1C,inactive
4,C[C@@H]1CCCCO[C@H](CN(C)Cc2ccc(Cl)c(Cl)c2)[C@H](C)CN([C@@H](C)CO)C(=O)c2cc(NC(=O)Nc3ccccc3)ccc2O1,inactive
5,C[C@@H]1CCCCO[C@H](CN(C)Cc2ccc(C(F)(F)F)cc2)[C@H](C)CN([C@@H](C)CO)C(=O)c2cc(NS(=O)(=O)c3cccs3)ccc2O1,inactive
6,CCCNC(=O)Nc1ccc2c(c1)OC[C@H](C)N(Cc1ccc(-c3ccccn3)cc1)C[C@@H](C)[C@@H](OC)CN(C)C2=O,inactive
7,C[C@@H]1CN([C@H](C)CO)C(=O)c2cc(NC(=O)Nc3ccc(F)cc3)ccc2O[C@@H](C)CCCCO[C@@H]1CN(C)Cc1ccc2c(c1)OCO2,inactive
8,C[C@@H]1CN([C@H](C)CO)C(=O)Cc2cc(NC(=O)Nc3ccc(F)cc3)ccc2O[C@H]1CN(C)Cc1ccc(Cl)c(Cl)c1,inactive
9,C[C@@H]1CCCCO[C@@H](CN(C)Cc2ccc(C(F)(F)F)cc2)[C@@H](C)CN([C@@H](C)CO)C(=O)c2cc(NS(=O)(=O)c3ccccc3)ccc2O1,inactive
10,O=C(C[C@H]1CC[C@H]2[C@@H](COC[C@@H](O)CN2Cc2ccc(Oc3ccccc3)cc2)O1)N1CCCCC1,inactive
11,C[C@@H]1CN([C@H](C)CO)S(=O)(=O)c2ccc(C#CC3CCCC3)cc2O[C@@H]1CN(C)C(=O)Cc1ccncc1,inactive
12,COc1ccc(NC(=O)Nc2ccc3c(c2)CC(=O)N([C@H](C)CO)C[C@@H](C)[C@@H](CN(C)Cc2ccc(Oc4ccccc4)cc2)O3)cc1,inactive
13,C[C@@H]1CCCCO[C@@H](CN(C)C(=O)Nc2cccc3ccccc23)[C@H](C)CN([C@H](C)CO)C(=O)c2cc(NS(=O)(=O)c3ccccc3)ccc2O1,inactive
14,O=C(Nc1ccc(Cl)c(Cl)c1)N[C@@H]1CC[C@H](CCn2cc(C3CCCCC3)nn2)O[C@H]1CO,inactive
15,C[C@@H]1CCCCO[C@H](CN(C)Cc2ccc(C(F)(F)F)cc2)[C@H](C)CN([C@H](C)CO)C(=O)c2cc(NS(=O)(=O)c3cccs3)ccc2O1,inactive
16,C[C@H](CO)N1C[C@H](C)[C@@H](CN(C)S(=O)(=O)c2ccc(Cl)cc2)OCCCC[C@H](C)Oc2ccc(NS(=O)(=O)c3ccc(Cl)cc3)cc2C1=O,inactive
17,C[C@@H]1CN([C@@H](C)CO)C(=O)Cc2cc(NC(=O)CCC(F)(F)F)ccc2O[C@H]1CN(C)Cc1ccc(-c2ccccc2)cc1,inactive
18,COc1cccc(S(=O)(=O)N2CC[C@H]3[C@@H](CO)N(C)c4ccc(C#Cc5ccc(F)cc5)cc4[C@H]32)c1,inactive
19,C[C@@H]1CCCCO[C@H](CN(C)Cc2ccc(C(F)(F)F)cc2)[C@H](C)CN([C@H](C)CO)C(=O)c2cc(NS(=O)(=O)c3ccccc3)ccc2O1,inactive
20,O=S(=O)(c1ccccc1F)N1CC[C@@H]2[C@@H](CO)Nc3ccc(C4=CCCCC4)cc3[C@@H]21,inactive
21,CN1c2ccc(-c3cccc(F)c3)cc2[C@@H]2[C@@H](CCN2C(=O)Cc2ccccc2)[C@@H]1CO,inactive
22,COc1ccc(NC(=O)Nc2ccc3c(c2)C(=O)N([C@@H](C)CO)C[C@@H](C)[C@@H](CN(C)CC2CCCCC2)OCCCC[C@@H](C)O3)cc1,inactive

# Assay: A2780 ovarian cancer cell cytotoxicity, dose response, cytotoxicity control, plate reader, dry powder samples (AID 743046);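 further: 0% = neutral control wells and -100% = cytotoxic reference compound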
# Settings: series mostly up to 35 µM
row,Compound,outcome
1,C[C@@H]1CCCCO[C@@H](CN(C)Cc2ccc(C(F)(F)F)cc2)[C@@H](C)CN([C@@H](C)CO)C(=O)c2cc(NS(=O)(=O)c3ccc(F)cc3)ccc2O1,inactive
2,Cc1noc(C)c1S(=O)(=O)N(C)C[C@@H]1OCCCC[C@H](C)Oc2ccc(NS(=O)(=O)c3ccc(Cl)cc3)cc2C(=O)N([C@H](C)CO)C[C@@H]1C,inactive
3,C[C@@H]1CCCCO[C@H](CN(C)Cc2ccc(Cl)c(Cl)c2)[C@H](C)CN([C@@H](C)CO)C(=O)c2cc(NC(=O)Nc3ccccc3)ccc2O1,inactive
4,C[C@@H]1CCCCO[C@H](CN(C)Cc2ccc(C(F)(F)F)cc2)[C@H](C)CN([C@@H](C)CO)C(=O)c2cc(NS(=O)(=O)c3cccs3)ccc2O1,inactive
5,CCCNC(=O)Nc1ccc2c(c1)OC[C@H](C)N(Cc1ccc(-c3ccccn3)cc1)C[C@@H](C)[C@@H](OC)CN(C)C2=O,inactive
6,C[C@@H]1CN([C@H](C)CO)C(=O)c2cc(NC(=O)Nc3ccc(F)cc3)ccc2O[C@@H](C)CCCCO[C@@H]1CN(C)Cc1ccc2c(c1)OCO2,inactive
7,C[C@@H]1CN([C@H](C)CO)C(=O)Cc2cc(NC(=O)Nc3ccc(F)cc3)ccc2O[C@H]1CN(C)Cc1ccc(Cl)c(Cl)c1,inactive
8,C[C@@H]1CCCCO[C@@H](CN(C)Cc2ccc(C(F)(F)F)cc2)[C@@H](C)CN([C@@H](C)CO)C(=O)c2cc(NS(=O)(=O)c3ccccc3)ccc2O1,inactive
9,O=C(C[C@H]1CC[C@H]2[C@@H](COC[C@@H](O)CN2Cc2ccc(Oc3ccccc3)cc2)O1)N1CCCCC1,inactive
10,C[C@@H]1CN([C@H](C)CO)S(=O)(=O)c2ccc(C#CC3CCCC3)cc2O[C@@H]1CN(C)C(=O)Cc1ccncc1,inactive
11,COc1ccc(NC(=O)Nc2ccc3c(c2)CC(=O)N([C@H](C)CO)C[C@@H](C)[C@@H](CN(C)Cc2ccc(Oc4ccccc4)cc2)O3)cc1,inactive
12,C[C@@H]1CCCCO[C@@H](CN(C)C(=O)Nc2cccc3ccccc23)[C@H](C)CN([C@H](C)CO)C(=O)c2cc(NS(=O)(=O)c3ccccc3)ccc2O1,inactive
13,O=C(Nc1ccc(Cl)c(Cl)c1)N[C@@H]1CC[C@H](CCn2cc(C3CCCCC3)nn2)O[C@H]1CO,inactive
14,C[C@@H]1CCCCO[C@H](CN(C)Cc2ccc(C(F)(F)F)cc2)[C@H](C)CN([C@H](C)CO)C(=O)c2cc(NS(=O)(=O)c3cccs3)ccc2O1,inactive
15,C[C@H](CO)N1C[C@H](C)[C@@H](CN(C)S(=O)(=O)c2ccc(Cl)cc2)OCCCC[C@H](C)Oc2ccc(NS(=O)(=O)c3ccc(Cl)cc3)cc2C1=O,inactive
16,C[C@@H]1CN([C@@H](C)CO)C(=O)Cc2cc(NC(=O)CCC(F)(F)F)ccc2O[C@H]1CN(C)Cc1ccc(-c2ccccc2)cc1,inactive
17,COc1cccc(S(=O)(=O)N2CC[C@H]3[C@@H](CO)N(C)c4ccc(C#Cc5ccc(F)cc5)cc4[C@H]32)c1,inactive
18,C[C@@H]1CCCCO[C@H](CN(C)Cc2ccc(C(F)(F)F)cc2)[C@H](C)CN([C@H](C)CO)C(=O)c2cc(NS(=O)(=O)c3ccccc3)ccc2O1,inactive
19,O=S(=O)(c1ccccc1F)N1CC[C@@H]2[C@@H](CO)Nc3ccc(C4=CCCCC4)cc3[C@@H]21,inactive
20,CN1c2ccc(-c3cccc(F)c3)cc2[C@@H]2[C@@H](CCN2C(=O)Cc2ccccc2)[C@@H]1CO,inactive
21,COc1ccc(NC(=O)Nc2ccc3c(c2)C(=O)N([C@@H](C)CO)C[C@@H](C)[C@@H](CN(C)CC2CCCCC2)OCCCC[C@@H](C)O3)cc1,inactive
